Assay outcomes deposited in PubChem by several laboratories.
Hits are enriched below; roughly 3.4% of the tested compounds scored in any of these assays.
MEKK2 WT-MEK5 – raises or lowers MEK5 binding to wildtype human MEKK2 PB1 domain. binding response (% of control), % at 10 µM. hit rate 1.1% among 290,000. bead flow cytometry, Alexa488-MEK5 binding to MEKK2 WT; actives lie on both sides; in the data active = binding response below about 67% or above about 130%
ANO1 activ – mouse TMEM16A channel activation, primary screen | Q8BHY3 | HEK293 TMEM16A/YFP-H148Q/I152L, iodide quench fluorescence; stronger effect = lower value | B-score at 10 µM | hit rate 0.3% among 340,000 | AID 623877;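 active = fluorescence-ratio B-score plate-corrected deviation score at least 3 library SD below zero, with starting fluorescence score within 5 deviations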;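 also: channel opened by trigger with iodide after compound preincubation; score built on the fluorescence ratio of max minus min over baseline; more negative score means more quench and so TMEM16A activation or potentiation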
Target sequence (Q8BHY3 whole entry, looked up): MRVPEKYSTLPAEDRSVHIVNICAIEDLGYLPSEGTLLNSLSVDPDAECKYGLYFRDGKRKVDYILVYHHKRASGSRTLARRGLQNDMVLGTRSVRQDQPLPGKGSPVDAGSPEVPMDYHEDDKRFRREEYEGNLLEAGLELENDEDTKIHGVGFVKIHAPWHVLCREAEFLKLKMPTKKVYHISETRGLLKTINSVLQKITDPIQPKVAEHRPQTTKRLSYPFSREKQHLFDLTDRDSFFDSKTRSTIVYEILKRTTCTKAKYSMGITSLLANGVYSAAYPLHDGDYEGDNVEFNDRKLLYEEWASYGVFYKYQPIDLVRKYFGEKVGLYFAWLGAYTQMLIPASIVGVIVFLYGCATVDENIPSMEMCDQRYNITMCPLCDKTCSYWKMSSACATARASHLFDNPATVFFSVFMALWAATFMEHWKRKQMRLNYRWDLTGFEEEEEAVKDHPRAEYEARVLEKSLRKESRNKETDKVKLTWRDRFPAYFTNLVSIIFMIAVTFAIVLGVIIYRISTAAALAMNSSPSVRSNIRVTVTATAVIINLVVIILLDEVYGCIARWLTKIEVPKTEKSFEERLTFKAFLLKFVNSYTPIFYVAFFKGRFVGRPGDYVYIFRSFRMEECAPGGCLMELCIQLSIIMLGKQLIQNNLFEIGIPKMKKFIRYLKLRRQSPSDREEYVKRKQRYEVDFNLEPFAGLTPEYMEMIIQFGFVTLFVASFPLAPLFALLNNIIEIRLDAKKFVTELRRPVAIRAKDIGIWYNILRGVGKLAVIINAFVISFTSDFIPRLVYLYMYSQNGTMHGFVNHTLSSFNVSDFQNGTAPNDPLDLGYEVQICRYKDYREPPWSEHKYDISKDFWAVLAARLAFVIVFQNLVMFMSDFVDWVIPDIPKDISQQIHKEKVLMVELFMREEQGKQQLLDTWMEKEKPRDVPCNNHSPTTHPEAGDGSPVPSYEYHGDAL
NTR1 ag – agonists of human neurotensin receptor NTR1 | hit rate 0.17% among 330,000 | activation, % at 20 µM | P30989 | NTR1-U2OS beta-arrestin-GFP spot imaging, agonist mode;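 active = activation at or above 40% of the spot to cytoplasm intensity ratio, with at least 20 cells analyzed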
TMEM16A inh – inhibitors of mouse TMEM16A calcium-activated chloride channel. Q8BHY3. HEK293 TMEM16A/YFP iodide influx fluorescence, ionomycin. normalized B-score (activity score, 25-100; higher = stronger inhibition) at 10 µM. hit rate 1.2% among 310,000. AID 588511;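 active = ratio plate-corrected score three or more library SD toward inhibition, starting fluorescence score within five deviations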;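 also: score derived from kinetic fluorescence span divided by baseline fluorescence per well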
MEKK3 PB1 HTS – raises or lowers MEK5 binding to the human MEKK3 PB1 domain; AID 1529; bead-based flow cytometry, Alexa488-MEK5 binding to MEKK3; actives lie on both sides; 0 = blocked by unlabeled MEK5, 100 = vehicle; Q99759; hit rate 1.4% among 290,000; binding response (% of control), % at 10 µM;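 active = binding response more than 3 SD above or below the average of its plate-row segment, actives on both sides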;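 also: Alexa488 bead fluorescence after subtracting the streptavidin-only scavenger bead signal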
MEKK2mut PB1 HTS – signal of MEK5 binding to mutant human MEKK2 PB1 domain; hit rate 0.35% among 290,000; percent response, % at 10 µM; AID 1530; bead flow cytometry, Alexa488-MEK5 binding to MEKK2 mutant; in the data active = percent response above about 24%, passing the limit was not always enough
Of the large screens only hits and unclear results are named; the others gave an inactive call; [ ] = dose if it differs, or a comment.

COc1ccc2c(Cl)c(C(=O)N/N=C/c3ccc4c(c3)OCO4)sc2c1	none
Cc1cc(C(=O)Nc2ccc(Cl)cc2)on1	none
NNC(=O)c1ccc(COc2ccc3c(c2)CCC3)cc1	none
[O-][n+]1c2c(c3c4non(O)c4ccc31)CCCC2	TMEM16A inh 100
Oc1cccc2c(NC(=S)Nc3ccc(SC(F)F)cc3)cccc12	TMEM16A inh 100
CCc1ccc2oc(-c3ccc(OC)cc3)cc(=Nc3c(C)n(C)n(-c4ccccc4)c3=O)c2c1	TMEM16A inh 100
O=C(COC(=O)c1ccc(S(=O)(=O)N2CCOCC2)cc1)NC1CCCCCCC1	none
C(=N\NC1=Nc2cccc3cccc1c23)/c1cccnc1	MEKK2 WT-MEK5 11
COC(=O)Nc1cc(C)nc2ccccc12	none
Cc1ccc2c(c1)c(C)c(C)n2CC(O)CN1CCOCC1 (centres undefined)	MEKK2 WT-MEK5 -5.0[inhibitor]
COc1ccc(N=C2O/C(=C/c3sc(=S)n(CC4CCCO4)c3O)N=C2C#N)cc1 (centres undefined)	MEKK2 WT-MEK5 33
Cc1ccc(S(=O)(=O)Oc2ccccc2-c2ccccc2)cc1	ANO1 activ -5.36 (no result: MEKK2 WT-MEK5, NTR1 ag, TMEM16A inh, MEKK3 PB1 HTS, MEKK2mut PB1 HTS)
CN(C)c1ccc(/C=C/c2cc[n+](C)cc2)cc1	MEKK2 WT-MEK5 28.0
COc1ccc(N2CCN(C(=O)c3ccc(Cl)c(S(=O)(=O)N4CCOCC4)c3)CC2)cc1	none (no result: MEKK2 WT-MEK5, NTR1 ag, TMEM16A inh, MEKK3 PB1 HTS, MEKK2mut PB1 HTS)
CCc1ccc(C(N)=S)cc1	none
O=C(Cn1ncc2c3ccccc3n(Cc3ccccc3F)c2c1=O)NCCCN1CCCC1=O	ANO1 activ -5.2
Fc1ccc(CN2CCN(c3ncnc4scc(-c5ccc(F)cc5)c34)CC2)cc1	none
COC(=O)c1cc2c(ccn2-c2ccc(F)cc2)n1CC(C)C	TMEM16A inh 100
Cc1c(N(C)C(=O)c2ccccc2F)c(=O)n(-c2ccccc2)n1C	ANO1 activ -6.5
O=C(Nc1ccccc1Cl)c1ccc(COc2ccc3c(c2)CCC3)cc1	ANO1 activ -7.43
CN(C)CCCNC(=S)NCC(c1ccc(Cl)cc1Cl)c1c[nH]c2ccccc12 (centres undefined)	MEKK2 WT-MEK5 223, MEKK2mut PB1 HTS 73
Cn1c(N)c(C(=O)COc2ccc(C#N)cc2)c(=O)n(C)c1=O	ANO1 activ -9.1
Cc1cc(C)nc(-n2nc(C)c(Br)c2Nc2ccc(Br)cc2)n1	none
Cc1ccc(-n2cc(C(=O)c3cc(Cl)ccc3O)cc(C#N)c2=O)cc1	TMEM16A inh 25
COc1ccc(N(C(=O)Cc2cccs2)C(C(=O)NC2CCCCC2)c2cccn2C)cc1OC (centres undefined)	ANO1 activ -5.42
O=C(CCSCCC(=O)NN=Cc1ccc(F)cc1)NN=Cc1ccc(F)cc1	none (no result: MEKK2 WT-MEK5, NTR1 ag, TMEM16A inh, MEKK3 PB1 HTS, MEKK2mut PB1 HTS)
C=CCC1(CC=C)CCCN1C(=O)CC1C(=O)NCCN1Cc1cccc(OC)c1OC (centres undefined)	none
Cc1ccn2c(C=O)c(-c3ccc(F)cc3)c(C=O)c2c1	MEKK2 WT-MEK5 -3.0
O=c1c2ccccc2cnn1-c1ccc(Cl)cc1	none
CCn1c(C)[n+](Cc2ccccc2)c2ccc(C(=O)OC)cc21	none
CCOc1cc(/C=C(\C#N)C(=O)Nc2ccccc2C(=O)O)ccc1OC(=O)c1ccc(C)cc1	none (no result: NTR1 ag)
CCc1ccccc1N(C)S(=O)(=O)c1ccc(-c2cc(C)no2)s1	ANO1 activ -28.1
CCOC(=O)C1=C(C)N=c2s/c(=C/c3cccc([N+](=O)[O-])c3O)c(=O)n2C1c1ccccc1 (centres undefined)	TMEM16A inh 100
Cc1cc(NC(=O)Cc2ccccc2)c2ccccc2n1	TMEM16A inh 25
Cc1ccccc1C(=O)Nc1nc(=S)ss1	TMEM16A inh 100
COc1ccc(O)c(C(=O)c2cc(C#N)c(=O)n(-c3ccc(Cl)cc3)c2)c1	ANO1 activ -4.6
CCCCN(C(=O)c1ccc(S(=O)(=O)N(C)C)cc1)c1nc2ccccc2s1	ANO1 activ -9.05
C=Cn1cc[n+](CC(=O)c2ccc(Br)s2)c1	none
Clc1ccc(CN2CCN(c3ncnc4scc(-c5cccs5)c34)CC2)cc1	TMEM16A inh 25
CCN1CCCC1Cn1cnc2c([nH]c3cccc(Cl)c32)c1=O (centres undefined)	ANO1 activ -10
Cc1cc(C(F)(F)F)n(-c2nc(C(=O)Nc3ccccc3Oc3ccccc3)cs2)n1	none (no result: ANO1 activ, NTR1 ag, TMEM16A inh)
CCN(CC)c1c([N+](=O)[O-])c(=O)oc2ccccc12	none
O=C(COC(=O)c1cnccn1)NCc1ccc2c(c1)OCO2	none
CCCc1cc(C(=O)N2CCCC(N3CCN(c4ccccc4F)CC3)C2)n(C)n1 (centres undefined)	none
Cc1ccc(C)c(N2CCN(C3CCCCC3NS(=O)(=O)c3ccccc3)CC2)c1 (centres undefined)	ANO1 activ -6.2
Cc1cccc(NC(=O)c2cccc(NS(=O)(=O)c3ccc(Cl)cc3)c2)c1	TMEM16A inh 100
O=C1C=C(O)CC(c2ccc(Cl)c(Cl)c2)C1 (centres undefined)	none
Cc1ccc(C)c(Cn2c3ccccc3c3cnn(CC(=O)NCc4ccccn4)c(=O)c32)c1	ANO1 activ -7.2
COc1ccc(S(=O)(=O)N2CCC(C(=O)N3CCc4ccccc4C3)CC2)cc1	ANO1 activ -12.1
O=C(C[C@@H]1C/C=C\C[C@@H](Cc2ccc(F)cc2)C(=O)OC[C@@H]2CCCN2C1=O)NCCO	none (no result: MEKK2 WT-MEK5, ANO1 activ, TMEM16A inh, MEKK3 PB1 HTS, MEKK2mut PB1 HTS)
Cc1ccc2c(CC(=O)OCc3nc(N)nc(Nc4ccccc4C)n3)coc2c1	none
CCCN1C2CCCC1CC(NC(=S)Nc1ccc(OC)cc1)C2 (centres undefined)	none
Cc1cccc(/C=C2/Sc3ccc(C(=O)NCCCN4CCOCC4)cc3NC2=O)c1	MEKK2 WT-MEK5 149.0, MEKK2mut PB1 HTS 25.0
CC1(C)N=C(N)N=C(N)N1c1ccc(OCCCOc2ccccc2)c(Cl)c1	MEKK2 WT-MEK5 165.0, MEKK2mut PB1 HTS 46.0 (no result: NTR1 ag)
CCCCOC(=O)Nc1ccccc1C(=O)OC	ANO1 activ -13
CC(=O)Nc1ccc(S(=O)(=O)N2CCc3c(Cl)cccc3C2)cc1	none
COc1ccccc1CN1CCC(CNS(=O)(=O)c2cc(-c3cc(C)no3)ccc2C)CC1	none
COc1cc(C(=O)Nc2scc(-c3ccc(Br)cc3)c2C(=O)O)cc(OC)c1OC	TMEM16A inh 100
CC(C)Nc1ccc(C(CC(N)=O)NC(=O)c2ccc(Br)cc2)cc1[N+](=O)[O-] (centres undefined)	none
